The values below come from PubChem BioAssay (NCATS).

The target in test [1] is Estrogen receptor (Homo sapiens) (UniProt P03372). The test is described as follows: qHTS assay for small molecule agonists of estrogen receptor alpha signaling (AID 588514).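 Further: 0% = vehicle only and 100% = reference agonist; nearly all actives have a fitted effect of over 70% in size.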 The gist of the method:
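Read-out: CCF4 fluorescence from a beta-lactamase reporter in ER-alpha-UAS-bla HEK 293 cells after 18 hrs of compound exposure at 37 C. Normalized to 20 nM 17-beta-estradiol (100%) and DMSO (0%).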
(In general: Quantitative high-throughput screening tests each substance at several concentrations.)

The target of test [2] is Glucocorticoid receptor (Homo sapiens) (UniProt P04150). In words: qHTS assay for small molecule antagonists of glucocorticoid receptor signaling (AID 588533; active means well fitted inhibition curve with a large enough effect in the signal ratio, with a control signal flat, not every such curve was filed as active; the % refers to the signal ratio;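 further: cells stimulated with 2 nM dexamethasone as agonist; on the % scale 0 is the no-effect control and ±100 the full control effect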). The method in brief: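 Antagonist-mode qHTS: compound titrations added to GRE-bla HeLa cells, then dexamethasone 2 nM final; 18 h, 37 C. CCF4 FRET fluorescence normalized to dexamethasone and DMSO; IC50 from Hill fit.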
Glucocorticoid receptor (Homo sapiens), sequence (P04150 whole entry, looked up): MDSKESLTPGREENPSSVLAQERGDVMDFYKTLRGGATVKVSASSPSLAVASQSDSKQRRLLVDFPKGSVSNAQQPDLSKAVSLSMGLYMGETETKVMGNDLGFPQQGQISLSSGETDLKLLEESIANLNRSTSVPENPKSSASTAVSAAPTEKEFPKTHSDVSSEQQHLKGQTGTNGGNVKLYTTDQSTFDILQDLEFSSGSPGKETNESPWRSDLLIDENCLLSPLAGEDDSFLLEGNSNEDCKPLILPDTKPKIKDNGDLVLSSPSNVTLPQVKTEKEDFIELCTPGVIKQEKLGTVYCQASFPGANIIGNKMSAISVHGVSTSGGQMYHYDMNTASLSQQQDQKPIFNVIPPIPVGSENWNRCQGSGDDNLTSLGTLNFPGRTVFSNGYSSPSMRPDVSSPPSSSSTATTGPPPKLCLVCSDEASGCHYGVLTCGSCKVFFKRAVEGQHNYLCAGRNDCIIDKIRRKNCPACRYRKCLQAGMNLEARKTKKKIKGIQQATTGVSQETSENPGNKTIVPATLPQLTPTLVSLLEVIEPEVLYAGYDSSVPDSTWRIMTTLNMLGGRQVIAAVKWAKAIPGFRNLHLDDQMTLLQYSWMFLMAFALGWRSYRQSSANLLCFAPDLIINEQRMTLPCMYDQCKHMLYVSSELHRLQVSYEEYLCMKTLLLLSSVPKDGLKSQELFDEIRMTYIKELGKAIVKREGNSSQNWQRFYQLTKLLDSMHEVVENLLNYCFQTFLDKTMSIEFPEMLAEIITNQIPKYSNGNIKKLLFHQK

Test [3] deals with Peroxisome proliferator-activated receptor delta (Homo sapiens) (UniProt Q03181). In words: qHTS assay for small molecule agonists of peroxisome proliferator-activated receptor delta signaling (AID 588534).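 Further: 0% = DMSO basal wells and 100% = positive control agonist at 10 µM.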 The gist of the method:
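Titration series tested in agonist mode on beta-lactamase reporter cells; 18 hrs at 37 C after a 5 hr pre-incubation. Readout: CCF4 fluorescence, 2 hrs RT. Hill equation gives EC50 and maximal response.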

The nature of test [4]: qHTS assay for small molecule antagonists of peroxisome proliferator-activated receptor delta signaling (AID 588535; active means well fitted inhibition curve with a large enough effect in the signal ratio, with a control signal flat, not every such curve was filed as active; the % refers to the signal ratio;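 on max response: cells co-treated with a PPAR-delta agonist as stimulator during compound exposure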). The note with it: HEK293T PPARd-UAS-bla, beta-lactamase FRET ratio, 18 h; 460 nm channel. The gist of the method: (§1)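 Antagonist-mode qHTS using GeneBLAzer PPAR-delta-UAS-bla HEK293T cells; compound exposure 18 hrs at 37 C over a titration. Ratiometric CCF4 fluorescence at 460/530 nm; concentration-response points fitted to the Hill equation.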

Test [5] addresses Peroxisome proliferator-activated receptor delta (Homo sapiens) (UniProt Q03181). Described as above. The gist of the method:
as §1

In test [6] the target is Vitamin D3 receptor (Homo sapiens) (UniProt P11473). The test is described as follows: qHTS assay for small molecule antagonists of vitamin D receptor signaling (AID 588541).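 Further: receptor activated by calcitriol during compound treatment; series mostly up to about 77 µM; on the % scale 0 is the no-effect control and ±100 the full control effect.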 The method in brief: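 Antagonist-mode beta-lactamase reporter assay: HEK293T VDR-UAS-bla cells were exposed to titrated compound alongside 1-alpha,25-dihydroxyvitamin D3 at 3 nM final for 16 h. Values were normalized to the 50 nM agonist control and DMSO basal, with IC50 and efficacy from Hill equation fits.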
Vitamin D3 receptor (Homo sapiens), sequence (P11473 whole entry, looked up): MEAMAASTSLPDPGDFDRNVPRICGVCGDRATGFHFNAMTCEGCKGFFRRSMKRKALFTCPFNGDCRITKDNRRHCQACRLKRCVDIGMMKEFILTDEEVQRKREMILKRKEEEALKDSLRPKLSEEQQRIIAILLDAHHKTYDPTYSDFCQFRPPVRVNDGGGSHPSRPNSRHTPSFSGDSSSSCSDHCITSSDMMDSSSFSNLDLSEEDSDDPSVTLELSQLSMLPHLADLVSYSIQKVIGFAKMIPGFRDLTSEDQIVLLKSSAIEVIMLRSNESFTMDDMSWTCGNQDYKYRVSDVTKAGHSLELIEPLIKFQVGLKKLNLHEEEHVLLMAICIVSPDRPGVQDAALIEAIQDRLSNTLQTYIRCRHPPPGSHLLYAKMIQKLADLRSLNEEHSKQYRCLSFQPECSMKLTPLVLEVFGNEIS

Test [7] addresses Retinoic acid receptor RXR-alpha (Homo sapiens) (UniProt P19793). The test is described as follows: qHTS assay for small molecule agonists of retinoid X receptor alpha signaling (AID 588544).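 Further: 0% = DMSO basal wells and 100% = reference agonist.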
Test [8] concerns the target Thyroid hormone receptor beta (Homo sapiens) (UniProt P10828). The test is described as follows: qHTS assay for small molecule agonists of thyroid hormone receptor beta signaling (AID 588545). The method in brief:
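Agonist activity was read as beta-lactamase CCF4 fluorescence (405 ex, 460/530 em), scaled between DMSO (0%) and 10 nM T3 (100%), then Hill-fitted for EC50 and efficacy. HEK 293 TR-UAS-bla cells in 2% charcoal/dextran FBS medium were exposed 18 h at 37 C.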

Test [9] is described as follows: qHTS assay for small molecule antagonists of retinoid X receptor alpha signaling (AID 588546; active means well fitted inhibition curve with a large enough effect in the signal ratio, with a control signal flat, not every such curve was filed as active; the % refers to the signal ratio;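 further: cells stimulated with 9-cis-retinoic acid as agonist; on the % scale 0 is the no-effect control and ±100 the full control effect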). The conditions noted are these: HEK293T RXRa-UAS-bla, beta-lactamase ratio, antagonist mode; measured here: W530 green channel, cytotoxicity proxy. The gist of the method: (§2)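 Beta-lactamase reporter inhibition, read as CCF4 fluorescence ratio (ex 405, em 460/530 nm) after 2 h at RT. HEK293T UAS-bla cells, 2500/well, were stimulated with 9-cis-RA at 500 or 100 nM final alongside test compound for 18 h at 37 C.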

For test [10], the target named is Retinoic acid receptor RXR-alpha (Homo sapiens) (UniProt P19793). The test is described as above. The note with it: HEK293T RXRa-UAS-bla, beta-lactamase ratio, antagonist mode. The gist of the method:
as §2

The target of test [11] is Thyroid hormone receptor beta (Homo sapiens) (UniProt P10828). The test is described as follows: qHTS assay for small molecule antagonists of thyroid hormone receptor beta signaling (AID 588547; active means well fitted inhibition curve with a large enough effect in the signal ratio, with a control signal flat, not every such curve was filed as active; the % refers to the signal ratio;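 further: cells stimulated with 0.4 nM T3 agonist during compound exposure; series mostly up to about 77 µM; on the % scale 0 is the no-effect control and ±100 the full control effect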). The note with it: TR-UAS-bla HEK293, beta-lactamase ratio, antagonist mode, 18 h. The gist of the method: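 Inhibition of T3-driven (0.4nM final) beta-lactamase reporter activity was measured over 0.59 nM to 92 uM compound after 18 h at 37 C. The cells were GripTite HEK293 TR-UAS-bla in charcoal/dextran-stripped serum, with CCF4 ratio read-out and IC50 from Hill fits.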
Thyroid hormone receptor beta (Homo sapiens), sequence (P10828 whole entry, looked up): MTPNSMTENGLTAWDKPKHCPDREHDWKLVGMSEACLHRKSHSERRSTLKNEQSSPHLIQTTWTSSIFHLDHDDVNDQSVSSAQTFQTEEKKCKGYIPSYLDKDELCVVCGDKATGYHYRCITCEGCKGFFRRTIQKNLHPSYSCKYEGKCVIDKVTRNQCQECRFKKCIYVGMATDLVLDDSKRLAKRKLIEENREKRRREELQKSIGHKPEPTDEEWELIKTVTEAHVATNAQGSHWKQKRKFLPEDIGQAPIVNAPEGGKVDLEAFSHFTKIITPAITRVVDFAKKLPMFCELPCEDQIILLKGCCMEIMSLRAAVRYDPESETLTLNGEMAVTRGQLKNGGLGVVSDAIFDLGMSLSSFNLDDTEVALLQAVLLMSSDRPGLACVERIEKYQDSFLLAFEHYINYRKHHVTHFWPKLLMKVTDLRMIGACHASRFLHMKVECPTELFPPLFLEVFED

A short description of test [12]: qHTS assay for small molecule activators of the p53 signaling pathway (AID 651743; active means well fitted activation curve with a large enough effect in the signal ratio, not every such curve was filed as active; the % refers to the signal ratio; further: series mostly up to about 92 µM; % of control where 0% means no effect). The conditions noted are these: HCT-116 p53RE-bla, beta-lactamase FRET ratio, 16 h; activation: stronger effect = higher value. The gist of the method:
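A beta-lactamase reporter under p53 response element control, stably carried by HCT-116 cells, reported pathway activation. Test compounds were applied for 16 hours at 37 C, and fluorescence was measured 2 hours after adding the B/G FRET substrate.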

Test [13] is described as follows: qHTS assay for small molecule activators of the nuclear factor-kappa B (NF-kB) signaling pathway (AID 651749; active means well fitted activation curve with a large enough effect in the signal ratio; the % refers to the signal ratio; further: series mostly up to about 77 µM; % of control where 0% means no effect). The conditions noted are these: NF-kB-bla ME-180 cells, beta-lactamase FRET ratio, 16 h; activation: stronger effect = higher value. The gist of the method: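 FRET-based beta-lactamase detection in ME-180 cells reports NF-kB response-element-driven transcription following overnight (16 hr) compound treatment.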

The nature of test [14]: qHTS assay for environmental chemicals that activate the Aryl hydrocarbon Receptor (AhR) signaling pathway (AID 651777; active means well fitted curve in the direction sought with a large enough effect; an effect the other way counts as inactive or inconclusive; further: % of control where 0% means no effect; nearly all actives have a fitted effect of over 15% in size). The conditions noted are these: 1A2-DRE human hepatoma cells, luciferase, 24 h; activation: stronger effect = higher value. The method in brief:
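Measured luciferase activity, read 30 min after One-Glo addition at room temperature, from human hepatoma cells bearing a dioxin response element–CYP1A2 promoter reporter and exposed to compound for 24 hr at 37 C.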

The target in test [15] is Peroxisome proliferator-activated receptor alpha (Homo sapiens) (UniProt Q07869). In words: qHTS assay for small molecule agonists of the peroxisome proliferator-activated receptor alpha (PPARalpha) signaling pathway (AID 651778; active means well fitted curve in the direction sought with a large enough effect; an effect the other way counts as inactive or inconclusive; further: % of control where 0% means no effect). The conditions noted are these: PathHunter PPARalpha complementation, chemiluminescence, 6 h; max response: stronger effect = higher value. The method in brief:
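Chemiluminescence from complemented enzyme reported PPARalpha activation in cells after 6 hr of compound treatment at 37 C. The detection reagent was incubated for 60 min at room temperature, and compounds were scored as agonists.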

A short description of test [16]: qHTS assay for small molecule agonists of the antioxidant response element (ARE) signaling pathway measured by Nrf2-dependant transcriptional activity (AID 720636; active means well fitted curve in the direction sought with a large enough effect in the repeat runs; an effect the other way counts as inactive or inconclusive;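 further: HepG2 cells with an ARE-driven luciferase reporter; % of control where 0% means no effect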). The method in brief: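 In HepG2 cells engineered with an Nrf2-responsive luciferase gene, ARE induction was quantified as luminescence after 16 hr compound treatment at 37 C.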
Test [17] is described as follows: qHTS assay for small molecule agonists of the antioxidant response element (ARE) signaling pathway measured by Nrf2-dependant transcriptional activity - cell viability counter screen (AID 720653; active means well fitted curve in the direction sought with a large enough effect in the repeat runs; an effect the other way counts as inactive or inconclusive; further: on the % scale 0 is the no-effect control and ±100 the full control effect). The conditions noted are these: ARE-bla HepG2 viability, CellTiter-Glo ATP luminescence, 16 h; max response: stronger effect = lower value. The method in brief:
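Cytotoxicity counter screen: intracellular ATP quantified by CellTiter-Glo luminescence in the same ARE-bla HepG2 plates, after 16 h compound exposure and a 2 h beta-lactamase substrate step.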

A short description of test [18]: qHTS assay for cell viability of the p53RE-bla HCT-116 cell line (AID 743292; active means well fitted curve in the direction sought with a large enough effect; an effect the other way counts as inactive or inconclusive; further: on the % scale 0 is the no-effect control and ±100 the full control effect; nearly all actives have a fitted effect of over 55% in size). The gist of the method:
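Intracellular ATP of p53RE-bla HCT-116 cells measured by luciferase luminescence following 16 h compound incubation at 37 C; DMSO-only wells served as vehicle controls.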

Test [19] has as its target Nuclear receptor subfamily 1 group I member 2 (Rattus norvegicus) (UniProt Q9R1A7). In words: qHTS assay for small molecule activators of the rat pregnane X receptor (rPXR) signaling pathway (AID 651751; call rule not given here; further: 0% is about no effect). The conditions noted are these: rPXR reporter cells, luciferase (One-Glo), 24 h.
A short description of test [20]: qHTS assay for cell viability of HEK293 cells (AID 743288; active means well fitted curve in the direction sought with a large enough effect; an effect the other way counts as inactive or inconclusive; further: on the % scale 0 is the no-effect control and ±100 the full control effect; nearly all actives have a fitted effect of over 50% in size). The conditions noted are these: ATP luminescence (CellTiter-Glo), 18 h; max response: stronger effect = lower value. The method in brief: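 Steps: plate 2,000 parental HEK293 cells per well; incubate ≥5 h, 37 C; add compounds in DMSO; incubate 18 h, 37 C; add CellTiter-Glo; wait 30 min at room temperature; read luminescence.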

Results filed as inconclusive are left out. Active and inactive are the calls of the source. Unless noted, the call rests on the fitted dose curve.

Peroxisome proliferator-activated receptor alpha (Homo sapiens), sequence (Q07869 whole entry, looked up): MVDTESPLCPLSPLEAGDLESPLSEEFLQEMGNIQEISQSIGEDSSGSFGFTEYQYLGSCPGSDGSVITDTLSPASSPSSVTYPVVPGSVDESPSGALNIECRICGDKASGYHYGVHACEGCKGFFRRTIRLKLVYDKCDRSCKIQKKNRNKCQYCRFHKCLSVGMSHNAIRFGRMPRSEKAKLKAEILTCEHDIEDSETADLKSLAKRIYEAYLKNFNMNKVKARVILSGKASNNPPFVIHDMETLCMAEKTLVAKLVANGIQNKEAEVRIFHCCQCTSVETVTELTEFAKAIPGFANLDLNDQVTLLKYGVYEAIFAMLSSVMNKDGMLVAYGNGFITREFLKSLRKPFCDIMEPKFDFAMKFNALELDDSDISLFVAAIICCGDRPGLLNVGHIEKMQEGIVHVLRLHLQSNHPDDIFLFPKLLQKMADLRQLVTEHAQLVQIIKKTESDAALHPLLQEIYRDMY
Retinoic acid receptor RXR-alpha (Homo sapiens), sequence (P19793 whole entry, looked up): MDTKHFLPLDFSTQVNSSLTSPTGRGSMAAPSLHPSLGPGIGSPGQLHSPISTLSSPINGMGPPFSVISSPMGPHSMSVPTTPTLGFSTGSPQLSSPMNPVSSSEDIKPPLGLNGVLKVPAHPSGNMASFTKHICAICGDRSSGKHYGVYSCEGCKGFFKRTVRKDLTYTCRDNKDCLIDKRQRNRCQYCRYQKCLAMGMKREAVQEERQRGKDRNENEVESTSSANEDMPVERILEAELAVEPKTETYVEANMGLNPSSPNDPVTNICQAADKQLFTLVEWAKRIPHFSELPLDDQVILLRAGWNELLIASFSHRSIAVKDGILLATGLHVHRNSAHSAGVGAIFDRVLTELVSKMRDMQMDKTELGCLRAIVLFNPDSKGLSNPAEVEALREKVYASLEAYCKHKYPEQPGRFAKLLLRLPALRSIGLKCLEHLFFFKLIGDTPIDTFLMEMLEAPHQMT
Estrogen receptor (Homo sapiens), sequence (P03372 whole entry, looked up): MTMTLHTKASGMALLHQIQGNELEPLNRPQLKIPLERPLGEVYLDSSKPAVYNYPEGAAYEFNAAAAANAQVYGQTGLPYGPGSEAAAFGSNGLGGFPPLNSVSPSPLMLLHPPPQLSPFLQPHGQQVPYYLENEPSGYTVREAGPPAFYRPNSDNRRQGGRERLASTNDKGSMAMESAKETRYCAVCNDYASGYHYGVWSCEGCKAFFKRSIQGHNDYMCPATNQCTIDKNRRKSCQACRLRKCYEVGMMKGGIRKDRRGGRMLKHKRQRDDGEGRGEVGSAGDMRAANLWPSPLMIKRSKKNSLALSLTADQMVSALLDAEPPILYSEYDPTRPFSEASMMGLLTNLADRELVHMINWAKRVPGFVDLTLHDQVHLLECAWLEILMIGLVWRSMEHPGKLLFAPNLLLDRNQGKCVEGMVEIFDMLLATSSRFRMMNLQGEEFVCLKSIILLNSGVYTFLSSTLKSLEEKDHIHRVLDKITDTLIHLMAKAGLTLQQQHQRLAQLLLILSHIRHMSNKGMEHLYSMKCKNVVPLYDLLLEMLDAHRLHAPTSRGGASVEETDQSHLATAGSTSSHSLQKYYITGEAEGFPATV
Nuclear receptor subfamily 1 group I member 2 (Rattus norvegicus), sequence (Q9R1A7 whole entry, looked up): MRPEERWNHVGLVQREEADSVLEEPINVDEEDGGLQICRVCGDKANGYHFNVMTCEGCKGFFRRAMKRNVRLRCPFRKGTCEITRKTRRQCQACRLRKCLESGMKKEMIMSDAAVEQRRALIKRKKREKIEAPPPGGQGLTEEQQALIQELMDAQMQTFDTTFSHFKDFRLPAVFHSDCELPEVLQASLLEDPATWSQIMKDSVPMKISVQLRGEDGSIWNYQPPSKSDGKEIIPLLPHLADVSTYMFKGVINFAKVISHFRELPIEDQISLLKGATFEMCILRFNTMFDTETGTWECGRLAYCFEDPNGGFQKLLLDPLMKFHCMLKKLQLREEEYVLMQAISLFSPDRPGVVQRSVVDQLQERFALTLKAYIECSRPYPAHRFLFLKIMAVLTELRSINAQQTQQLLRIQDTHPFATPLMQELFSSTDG
Peroxisome proliferator-activated receptor delta (Homo sapiens), sequence (Q03181 whole entry, looked up): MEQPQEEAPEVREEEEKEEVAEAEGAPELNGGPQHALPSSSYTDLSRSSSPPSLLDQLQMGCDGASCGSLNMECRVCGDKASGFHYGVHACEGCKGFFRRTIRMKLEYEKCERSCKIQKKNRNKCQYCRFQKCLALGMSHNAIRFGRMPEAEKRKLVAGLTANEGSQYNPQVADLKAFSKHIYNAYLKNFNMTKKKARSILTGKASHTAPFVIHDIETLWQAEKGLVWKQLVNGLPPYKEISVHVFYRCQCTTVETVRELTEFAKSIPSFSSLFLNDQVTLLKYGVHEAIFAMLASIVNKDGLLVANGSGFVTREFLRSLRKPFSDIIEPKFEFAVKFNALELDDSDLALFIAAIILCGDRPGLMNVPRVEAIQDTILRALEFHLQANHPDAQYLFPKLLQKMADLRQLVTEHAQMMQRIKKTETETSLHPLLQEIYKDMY

For the compound `CCOP(N)(=O)Oc1ccc(SC)c(C)c1` (configuration not stated), the Potency result in test [1], in test [2], in test [5], in [6], in test [7] and in [8] was “inactive” in each case. Further, the Potency entry in test [16] and in test [18] was “inactive” throughout. The outcome in [3] was inactive. For the same compound, the max response in test [4] was 41.4%; in [9], -11.1%; in [10], -26.2% (inactive); in test [15], -3.39% (inactive); in test [17], -8.16% (inactive); in [19] it was 4.69% (inactive). The activity change % (negative = inhibition) in [11] was -15.7% (inactive). The activation was -1.01% (inactive) in test [12], 0.0027% (inactive) in test [13] and 0.564% (inactive) in test [14].

`CCOP(=O)(OCC)Oc1ccc2c(C)c(Cl)c(=O)oc2c1`: the Potency entry in test [1], in [2], in test [5], in [6], in [7] and in [16] was “inactive” throughout. Besides, in [18], the Potency result was “inactive”. In test [3], the compound was classed as inactive. Also, the max response in test [4] was 36%; in test [9], -10.4%; in test [10], -0.0168% (inactive); in test [15], -3.26% (inactive); in test [17], -2.45% (inactive); in test [20] it was -8.63% (inactive). In addition, the max response in test [19] is 12.3% (inactive). Moreover, in [11], the activity change % (negative = inhibition) was -0.271% (inactive). Besides, the values for the activation in test [12], in test [13] and in test [14] were 2.64% (inactive), 0.977% (inactive) and 0.485% (inactive), respectively.

For the compound `CCOc1nc(C(Cl)(Cl)Cl)ns1`, the result in test [3] was inactive. Also, the max response is -34.9% in test [4]; -10.8% in test [9]; 3.55% (inactive) in [10]; -0.167% (inactive) in [15]; -1.82% (inactive) in test [17]; -11.1% (inactive) in [20]. Besides, the Potency entry in [5], in test [6], in test [7], in test [8] and in test [18] was “inactive” throughout. Further, in test [11], the activity change % (negative = inhibition) was 11.9% (inactive). Besides, the activation in test [12] is -0.297% (inactive); in test [13] it was 0.185% (inactive); in test [14], 7.64% (inactive).

Consider `CCOP(=S)(OCC)Oc1nc(Cl)n(C(C)C)n1`, for which the Potency result in [6], in test [8] and in test [16] was “inactive” each time. Besides, the max response in test [9] was 10.5%; in test [10] it was 14.2% (inactive); in test [15] it was 0.789% (inactive); in test [17] it was -6.76% (inactive); in [20], 6.35% (inactive). Further, the activation in test [12] was -5.02% (inactive); in [13] it was 1.85% (inactive).

For the compound `Nc1c(Cl)c(F)nc(OCC(=O)O)c1Cl`, the Potency entry in [1], in test [2], in test [6], in test [7], in test [16] and in [18] was “inactive” throughout. Moreover, the max response in test [9] is -12.1%; in test [10] it was -9.36% (inactive); in [15], 0.318% (inactive); in test [17], 1.18% (inactive); in test [20], 4.54% (inactive); in test [19], -2.68% (inactive). In test [11], the activity change % (negative = inhibition) was 11.1% (inactive). Also, the activation is 0.955% (inactive) in [12], 0.422% (inactive) in test [13] and 1.14% (inactive) in test [14].

With `CCOP(=O)(NC(C)C)Oc1ccc(S(C)(=O)=O)c(C)c1` (configuration not stated), the Potency entry in test [1], in test [2], in test [6], in test [8], in test [16] and in [18] was “inactive” throughout. The compound was classed as inactive in [3]. Further, the max response in test [9] was -11.4%; in test [10] it was 6.87% (inactive); in test [15], -2.16% (inactive); in test [17], -4.32% (inactive); in [20], -9.88% (inactive); in [19], 4.77% (inactive). In test [11], the activity change % (negative = inhibition) was 9.01% (inactive). The activation in [12] was 0.006% (inactive); in test [13], -0.438% (inactive); in test [14], 1.16% (inactive).
